Data: PubChem BioAssay (NCI)
Compounds without any hit were thinned out: in the full panel of roughly 79,000, 15% have a hit. Cut-off read from the data, not from the text of the source: active = growth inhibition above about 70%; inactive = the rest.

Tests used:
[1] = NCI Yeast Anticancer Drug Screen. Data for the rad50 strain (AID 155);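 note: 0% = growth of vehicle-only cultures of the same strain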; conditions: S. cerevisiae rad50 strain growth inhibition; at 50.0 µM; hits give high values
How it was run: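 DNA repair mutant yeast, compound exposure, growth read-out; inhibition is taken relative to vehicle.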

[2] = NCI Yeast Anticancer Drug Screen. Data for the mec2-1 strain (AID 157); conditions: S. cerevisiae mec2-1 strain, at 50.0 µM, hits give high values
How it was run: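 Cells of the genetically defined mec2-1 yeast strain are incubated with test compound. Inhibition of growth is calculated against vehicle-treated controls.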

[3] = NCI Yeast Anticancer Drug Screen. Data for the sgs1 mgt1 strain (AID 161);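 note: 0% = growth of cultures given vehicle only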; conditions: S. cerevisiae sgs1 mgt1 strain, at 50.0 µM, hits give high values
How it was run: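 Read-out: growth inhibition vs vehicle controls. Cells: mutant yeast strain deficient in DNA damage repair.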

[4] = NCI Yeast Anticancer Drug Screen. Data for the cln2 rad14 strain (AID 165);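 note: 0% = growth equal to vehicle treated cultures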; conditions: S. cerevisiae cln2 rad14 strain, at 50.0 µM, hits give high values
How it was run: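 The screen exposed genetically defined yeast (cln2 rad14) to test compounds and scored growth inhibition relative to vehicle-treated controls.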

[5] = NCI Yeast Anticancer Drug Screen. Data for the bub3 strain (AID 167); conditions: S. cerevisiae bub3 mutant strain, at 50.0 µM, hits give high values
How it was run: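 In this screen, a yeast mutant lacking normal mitotic checkpoint function is challenged with compound. Relative growth versus vehicle gives the inhibition value.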

[6] = NCI Yeast Anticancer Drug Screen. Data for the mlh1 rad18 strain (AID 175); conditions: S. cerevisiae mlh1 rad18 strain growth inhibition; at 50.0 µM; hits give high values
How it was run: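 Compound-treated yeast growth, normalised to vehicle controls. Strain bears defined DNA repair mutations.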

Measured: growth inhibition

CC(C)=CCCc1cc(-c2cc(CCC=C(C)C)nc(N)n2)nc(N)n1
inactive: [1] 3.5% | [2] -10.9% | [3] -3.2% | [4] -7.1% | [5] -22.9% | [6] 15.1%

Cc1nn(-c2ccccc2)nc1C(=O)Nc1ccc2[nH]ncc2c1
inactive: [1] -39.2% | [2] -48.1% | [3] -8.95% | [4] -15.8% | [5] -22.9% | [6] -24.6%

CN(C)NC(=O)Nc1ccc2ccccc2c1
inactive: [1] -39.4% | [2] -30.7% | [3] -8.55% | [4] -41% | [5] -24.2% | [6] -24.4%

CC1COC2(CCCCC2)O1 (configuration not stated)
inactive: [1] -25.2% | [2] -3.45% | [3] -44.1% | [4] -37% | [5] -14.8% | [6] -26.1%

CSc1n[nH]c(=O)c2nc[nH]c12
inactive: [1] -9.3% | [2] -9.2% | [3] 0.55% | [4] -34.5% | [5] 7.75% | [6] -5.2%

CCCCCCCCCCCCNC(=S)N/N=C/c1ccc(OC)cc1
inactive: [1] -19.1% | [2] -10.5% | [3] -16.8% | [4] 13.3% | [5] -8.4% | [6] -28.2%

COc1ccc(NC(=O)C(=O)C2NC(=S)NC2=O)c(OC)c1 (configuration not stated)
inactive: [1] 34.4% | [2] 16.5% | [3] 11.6% | [4] 15.3% | [5] 3% | [6] 3.2%

O=C1NC(=O)c2c(Br)c(Br)c(Br)c(Br)c21
inactive: [1] -20.6% | [2] -32.9% | [3] 2.35% | [4] 9.6% | [5] -16.6% | [6] -1.55%

C(CCC[Si]12OCCN(CCO1)CCO2)CC[Si]12OCCN(CCO1)CCO2
inactive: [1] 6% | [2] -1.8% | [3] 20.1% | [4] 11.9% | [5] -1.45% | [6] 1.1%

CC1(C)CCC(C)(C)c2cc(C(=O)O)ccc21
inactive: [1] 7.55% | [2] 5.3% | [3] 1.55% | [4] 5.4% | [5] 14.4% | [6] 5.05%

COC(=O)[C@]1(NC(=O)c2ccccc2)C[C@H]1C=O
inactive: [1] 21% | [2] 15.2% | [3] 14.4% | [4] 10.9% | [5] 9.6% | [6] -54.8%

CC1O[C@@]2(CC[C@H]3[C@@H]4CCC5=CC(=O)CC[C@]5(C)[C@H]4CC[C@@]32C)C1=O (some centres not stated)
inactive: [1] -0.55% | [2] 4.95% | [3] 11.4% | [4] -16.8% | [5] 26.9% | [6] 25.9%

ClCCCCSC1CCCCC1
inactive: [1] -5.7% | [2] -9.15% | [3] -5.4% | [4] -3.1% | [5] 0.6% | [6] -25.1%

CCCC[Si]CCCC
inactive: [1] 14.8% | [2] 10% | [3] 1.1% | [4] 14.6% | [5] 4.5% | [6] 11.2%

Cc1ccc(C(CCl)c2ccc(C)cc2)cc1
inactive: [1] -18.1% | [2] -1.45% | [3] -0.35% | [4] -36.5% | [5] -21.5% | [6] -2.95%

Nc1nc(SCCCc2ccccc2)c2[nH]cnc2n1
inactive: [1] 7.95% | [2] -2.9% | [3] -3.4% | [4] 25.1% | [5] 31.6% | [6] -6.55%

Cc1ccc(C(C)C)nc1
inactive: [1] 17.1% | [2] 18.5% | [3] 19.1% | [4] 25.2% | [5] 22.5% | [6] 26.7%

NCC(c1ccccc1)C1CCCCC1 (configuration not stated)
inactive: [1] 13.2% | [2] -2.35% | [3] 5.05% | [4] -7.5% | [5] -3.9% | [6] 15%

O=c1cc(CC(O)(C(F)(F)Cl)C(F)(F)Cl)[nH]n1-c1ccccc1
inactive: [1] -27.9% | [2] 4.05% | [3] -7.75% | [4] 11.4% | [5] -22.1% | [6] -5.65%

COC1CCC2(C)C3CCC4C(=CCC5C(C)(C)C(=O)CCC45C)CC3(C)CCC2C1(C)C (configuration not stated)
inactive: [1] 16.3% | [2] -11.3% | [3] -8.55% | [4] -12.8% | [5] -2.2% | [6] -12.1%

CCC(CCC#N)(CCC#N)C(=O)c1ccc(C)s1
inactive: [1] 1.5% | [2] -4.3% | [3] 1.3% | [4] -19.8% | [5] 0.1% | [6] 2.45%

O=C(CC(=O)c1ccc(-c2ccc(C(=O)CC(=O)c3ccccc3)cc2)cc1)c1ccccc1
inactive: [1] -16.4% | [2] -11% | [3] -20.4% | [4] -34.4% | [5] -1.8% | [6] -10.7%
